Experiment in all cases: qHTS profiling for inhibitors of Plasmodium falciparum proliferation (AID 504749); also: nearly all actives have a fitted effect of over 60% in size
What all share (conditions): P. falciparum in erythrocytes, SYBR Green DNA, 72 h; series mostly up to 28.7 µM

One assay concerns CP238. The gist of the method: (§1)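 Parasite proliferation within erythrocytes, 72 h exposure. Endpoint: SYBR Green I fluorescence after overnight lysis at room temperature. Controls: 0.29 uM artemisinin, DMSO.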
A further assay has as its system CP247. The gist of the method: as §1
A further assay concerns CP250. In a few lines: as §1
The next assay concerns CP252. The gist of the method:
as §1

For a further assay, the system named is CP256. In a few lines:
as §1

In a further assay the test system is CP260. In a few lines: as §1
Another assay relates to CP262. In a few lines:
as §1

The subject of the next assay is CP265. The gist of the method:
as §1

In another assay the test system is CP266. In a few lines: as §1
The next assay has as its system CP268. In a few lines: as §1
The next assay relates to CP269. In a few lines:
as §1

The next assay concerns CP286. In a few lines:
as §1

Another assay relates to CP291. The gist of the method:
as §1

A further assay deals with CP297. In a few lines:
as §1

A further assay relates to CP305. The gist of the method:
as §1

A further assay relates to CP315. The gist of the method: as §1
The next assay has as its system CP325. In a few lines: as §1
For the next assay, the system named is CP329. In a few lines:
as §1

The test system of the next assay is CP335. The gist of the method: as §1
Another assay relates to DFO2036. In a few lines: as §1

Structures are written as SMILES. Records with an inconclusive call do not appear. The source made the active and inactive calls. Calls follow the shape of the dose curve; as a rule, active = well fitted inhibition curve with a large enough effect; inconclusive = small, poorly fitted or top-dose-only effect; inactive = flat fitted curve, though single readings scatter.
Potency is read from the fitted curve at half-maximal effect.

In the case of `CCC(=O)c1ccc(O)cc1`, the Potency result in the assay on CP238, in the assay with CP247, with CP250, in the assay on CP252, in the assay on CP256 and in the assay with CP260 was “inactive” throughout. For the same molecule, the Potency result in the assay on CP262, with CP265, in the assay with CP266, with CP268, in the assay with CP269 and in the assay with CP286 was “inactive” each time. In addition, the Potency result in the assay on CP291, in the assay on CP297, in the assay with CP305, in the assay with CP315, with CP325 and with CP329 was “inactive” in each case. The Potency result with CP335 and in the assay with DFO2036 was “inactive” throughout.

`COc1ccc(S(=O)(=O)Nc2nnc(CC(C)C)s2)cc1`: the Potency result with CP238, with CP247, in the assay with CP250, in the assay on CP252, in the assay on CP256 and in the assay with CP260 was “inactive” throughout. The Potency entry with CP262, in the assay on CP265, in the assay on CP266, with CP268, with CP269 and in the assay with CP286 was “inactive” each time. Further, the Potency entry in the assay on CP291, in the assay with CP297, in the assay with CP305, in the assay with CP315, in the assay with CP325 and in the assay with CP329 was “inactive” each time. For the same molecule, the Potency result in the assay on CP335 and with DFO2036 was “inactive” throughout.

`O=C(O)CC(O)C(=O)O` (stereo not given): the Potency result in the assay with CP238, in the assay with CP247, in the assay with CP250, with CP252, in the assay with CP256 and with CP260 was “inactive” throughout. Moreover, the Potency entry in the assay on CP262, in the assay with CP265, in the assay with CP266, with CP268, in the assay with CP269 and in the assay with CP286 was “inactive” in each case. Also, the Potency entry in the assay on CP291, in the assay on CP297, in the assay on CP305, with CP315, with CP325 and with CP329 was “inactive” in each case. Further, the Potency result with CP335 and with DFO2036 was “inactive” throughout.

On to `Nc1ccc(S(=O)(=O)NC(=O)c2ccccc2)cc1`, for which the Potency result in the assay on CP238, in the assay on CP247, in the assay with CP250, with CP252, in the assay on CP256 and in the assay on CP260 was “inactive” each time. Besides, the Potency entry in the assay with CP262, with CP265, in the assay with CP266, in the assay with CP268, with CP269 and in the assay with CP286 was “inactive” each time. Also, the Potency result with CP291, in the assay on CP297, with CP305, in the assay with CP315, in the assay with CP325 and with CP329 was “inactive” throughout. The Potency entry with CP335 and with DFO2036 was “inactive” throughout.

As for `CCOc1ccc2ccccc2c1C(=O)N[C@@H]1C(=O)N2[C@@H]1SC(C)(C)[C@@H]2C(=O)O`, the Potency result in the assay on CP238, in the assay on CP247, in the assay with CP250, with CP252, in the assay with CP256 and in the assay on CP260 was “inactive” in each case. Also, the Potency result in the assay with CP262, in the assay on CP265, with CP266, with CP268, in the assay on CP269 and with CP286 was “inactive” each time. Further, the Potency entry in the assay on CP291, in the assay with CP297, with CP305, in the assay with CP315, in the assay with CP325 and in the assay on CP329 was “inactive” throughout. The Potency entry in the assay on CP335 and with DFO2036 was “inactive” each time.

`CC(O)COc1ccccc1` (stereo not given): the Potency entry in the assay on CP238, in the assay with CP247, with CP250, in the assay with CP252, in the assay on CP256 and in the assay on CP260 was “inactive” in each case. Further, the Potency result in the assay on CP262, in the assay with CP265, with CP266, in the assay on CP268, in the assay with CP269 and in the assay on CP286 was “inactive” each time. Also, the Potency result in the assay with CP291, in the assay with CP297, in the assay on CP305, with CP315, in the assay with CP325 and in the assay with CP329 was “inactive” in each case. Moreover, the Potency entry with CP335 and in the assay with DFO2036 was “inactive” throughout.

With `CC12CCC(CC1)C(C)(C)O2`, the Potency result in the assay on CP238, with CP247, with CP250, in the assay with CP252, with CP256 and in the assay with CP260 was “inactive” in each case. The Potency result with CP262, with CP265, in the assay on CP266, with CP268, in the assay on CP269 and in the assay with CP286 was “inactive” in each case. For the same molecule, the Potency result in the assay on CP291, in the assay with CP297, in the assay on CP305, in the assay with CP315, in the assay on CP325 and in the assay on CP329 was “inactive” in each case. The Potency entry in the assay with CP335 and with DFO2036 was “inactive” each time.

`CC(=O)CCC(=O)O`: the Potency result in the assay with CP238, with CP247, with CP250, in the assay with CP252, in the assay on CP256 and in the assay with CP260 was “inactive” throughout. Also, the Potency result in the assay with CP262, with CP265, with CP266, with CP268, in the assay on CP269 and in the assay on CP286 was “inactive” each time. The Potency result in the assay with CP291, with CP297, with CP305, with CP315, with CP325 and in the assay with CP329 was “inactive” throughout. The Potency result in the assay with CP335 and with DFO2036 was “inactive” each time.

Take `OCC(O)CN1CCN(c2ccccc2)CC1` (stereo not given): the Potency result in the assay on CP238, in the assay on CP247, in the assay with CP250, with CP252, in the assay with CP256 and in the assay on CP260 was “inactive” each time. The Potency result in the assay with CP262, in the assay with CP265, with CP266, with CP268, in the assay on CP269 and in the assay on CP286 was “inactive” each time. Besides, the Potency entry with CP291, in the assay with CP297, in the assay with CP305, in the assay on CP315, with CP325 and in the assay on CP329 was “inactive” in each case. For the same molecule, the Potency result with CP335 and in the assay on DFO2036 was “inactive” throughout.

Turning to `Oc1cccc(O)c1`, the Potency result in the assay on CP238, in the assay with CP247, in the assay on CP250, in the assay on CP252, with CP256 and with CP260 was “inactive” in each case. The Potency entry with CP262, in the assay on CP265, in the assay with CP266, in the assay with CP268, with CP269 and in the assay on CP286 was “inactive” in each case. Moreover, the Potency result in the assay on CP291, in the assay with CP297, in the assay on CP305, in the assay on CP315, in the assay on CP325 and with CP329 was “inactive” each time. Moreover, the Potency entry in the assay on CP335 and in the assay on DFO2036 was “inactive” each time.

On to `CCCCN(CCCC)CC(O)c1cc(Cl)cc2c1-c1ccc(Cl)cc1/C2=C/c1ccc(Cl)cc1` (stereo not given), for which the Potency was 28.2 nM (active) in the assay on CP238; 39.8 nM (active) in the assay with CP247; 28.2 nM (active) in the assay on CP250; 35.5 nM (active) with CP252; 79.4 nM (active) in the assay with CP256; 31.6 nM (active) in the assay with CP260. Also, the Potency in the assay with CP262 was 33.8 nM (active); with CP265 it was 112 nM (active); with CP266, 135 nM (active); with CP268, 135 nM (active); in the assay on CP269, 37.9 nM (active); in the assay with CP286, 31.6 nM (active). For the same molecule, the Potency in the assay on CP291 was 37.9 nM (active); with CP297, 33.8 nM (active); with CP305, 107 nM (active); in the assay with CP315 it was 53.6 nM (active); in the assay with CP325 it was 42.6 nM (active); with CP329, 47.8 nM (active). Further, the results for the Potency with CP335 and in the assay on DFO2036 were 23.9 nM (active) and 12.6 nM (active), respectively.

As to `NCCNCCNCCNCCN`, the Potency result in the assay on CP238, in the assay with CP247, with CP250, in the assay on CP252, with CP256 and in the assay on CP260 was “inactive” each time. In addition, the Potency result in the assay on CP262, in the assay on CP265, with CP266, in the assay with CP268, in the assay on CP269 and in the assay on CP286 was “inactive” each time. Further, the Potency entry in the assay with CP291, in the assay with CP297, in the assay with CP305, in the assay with CP315, with CP325 and with CP329 was “inactive” in each case. Moreover, the Potency entry with CP335 and in the assay with DFO2036 was “inactive” throughout.

As to `Cc1ccc(C(C)C)cc2c(C)ccc1-2`, the Potency result with CP238, in the assay with CP247, with CP250, with CP252, in the assay on CP256 and in the assay on CP260 was “inactive” each time. Moreover, the Potency result with CP262, in the assay with CP265, with CP266, with CP268, in the assay with CP269 and in the assay with CP286 was “inactive” throughout. Moreover, the Potency result with CP291, in the assay with CP297, with CP305, in the assay with CP315, in the assay on CP325 and in the assay with CP329 was “inactive” throughout. The Potency result in the assay on CP335 and in the assay on DFO2036 was “inactive” throughout.

For `CCn1cc(C(=O)O)c(=O)c2cnc(N3CCNCC3)nc21`, the Potency entry with CP238, with CP247, in the assay with CP250, in the assay on CP252, with CP256 and with CP260 was “inactive” throughout. The Potency result in the assay on CP262, with CP265, with CP266, in the assay with CP268, in the assay on CP269 and in the assay with CP286 was “inactive” in each case. Besides, the Potency result with CP291, in the assay with CP297, with CP305, in the assay with CP315, in the assay with CP325 and in the assay on CP329 was “inactive” throughout. Besides, the Potency entry with CP335 and in the assay on DFO2036 was “inactive” throughout.

Values taken from PubChem BioAssay (NCATS).
